BoNT F protease = inhibitors of Botulinum neurotoxin F light chain protease; 360,000 tested, 0.22% active; AID 588497; Multiplex microsphere protease cleavage assay, flow cytometry; inhibition, % at 10 µM; in the data active = inhibition above about 35%, passing the limit was not always enough; inconclusive = no clear call, values can overlap the other calls
Bead autofluor = flagged as autofluorescent in microsphere protease counterscreen; 360,000 tested, 3.1% active; fluorescence intensity (no concentration beside the values); compound autofluorescence counterscreen, microsphere flow cytometry; active compounds read high; AID 624483; in the data active = fluorescence intensity above about 16000; inconclusive = no clear call, values can overlap the other calls
Anthrax LF prot = anthrax lethal factor protease inhibition; P15917; multiplex microsphere protease cleavage assay, LF; inhibition, % at 10 µM; 360,000 tested, 0.12% active; AID 588501
Target sequence (P15917 whole entry, looked up): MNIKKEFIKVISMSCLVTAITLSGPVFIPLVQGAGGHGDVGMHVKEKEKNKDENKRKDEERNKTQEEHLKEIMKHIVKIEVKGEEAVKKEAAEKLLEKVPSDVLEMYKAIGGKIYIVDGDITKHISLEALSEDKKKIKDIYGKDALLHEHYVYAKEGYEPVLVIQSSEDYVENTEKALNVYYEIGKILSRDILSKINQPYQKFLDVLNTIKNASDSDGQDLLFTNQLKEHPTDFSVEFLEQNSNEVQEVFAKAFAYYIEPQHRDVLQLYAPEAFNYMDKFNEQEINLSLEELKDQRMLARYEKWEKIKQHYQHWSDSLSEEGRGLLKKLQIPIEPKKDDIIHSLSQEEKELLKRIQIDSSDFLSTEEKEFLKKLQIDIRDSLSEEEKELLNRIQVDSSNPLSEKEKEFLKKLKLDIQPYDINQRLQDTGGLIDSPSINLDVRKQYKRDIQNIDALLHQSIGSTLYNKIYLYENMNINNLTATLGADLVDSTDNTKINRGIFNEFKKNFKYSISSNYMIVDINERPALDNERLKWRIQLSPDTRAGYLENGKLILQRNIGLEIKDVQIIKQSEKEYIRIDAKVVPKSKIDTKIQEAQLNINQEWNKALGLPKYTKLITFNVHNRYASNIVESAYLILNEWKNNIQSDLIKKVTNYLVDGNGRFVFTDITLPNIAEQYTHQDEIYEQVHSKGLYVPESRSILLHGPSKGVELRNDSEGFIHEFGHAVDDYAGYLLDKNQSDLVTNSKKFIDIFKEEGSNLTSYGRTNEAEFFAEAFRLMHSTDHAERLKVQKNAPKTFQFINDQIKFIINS
BH1578 lux ind = quorum light induction in luxS cqsA deficient V. cholerae; 350,000 tested, 0.16% active; activation, % at 18.7 µM; AID 588436; V. cholerae BH1578 lux reporter, luminescence, 6 h; in the data active = activation mostly above about 9.7%, no sharp cut-off; inconclusive = no clear call, values can overlap the other calls; inactive = mostly below about 3.7%
BoNT-A LC inh2 = inhibitors of Botulinum neurotoxin A light chain protease; multiplex microsphere protease substrate cleavage, flow cytometry; inhibition, % at 10 µM; 360,000 tested, 0.17% active
Numbers stand for hits. A selection: hits, their analogues and other compounds. The true share with any hit is near 3.5%. Rule as the data show it, unless noted: active = inhibition above about 30%; inconclusive = no clear call, values can overlap the other calls; inactive = below that.

`Cc1ccc(S(=O)(=O)N2CCN(S(=O)(=O)N3CCC(C)CC3)CC2)cc1C` gave BoNT F protease inactive, Bead autofluor inactive, Anthrax LF prot inactive, BH1578 lux ind inactive and BoNT-A LC inh2 inactive.
COc1cc2cc(C(c3nnnn3C3CCCCC3)N(C)C3CCCCC3)c(=O)[nH]c2cc1OC (stereo not drawn) was read as BoNT F protease inactive, Bead autofluor 22356, Anthrax LF prot inactive, BH1578 lux ind inactive and BoNT-A LC inh2 inactive.
`Cc1nnc(-c2cnn(-c3ccccc3)c2N)n1Cc1cccc(C(F)(F)F)c1` gave BoNT F protease inactive, Bead autofluor inactive, Anthrax LF prot inactive, BH1578 lux ind inactive and BoNT-A LC inh2 inactive.
CCn1cc(C2=NC(CC(C)C)CO2)c2ccccc21 (stereo not drawn) was read as BoNT F protease inactive, Bead autofluor inactive, Anthrax LF prot inactive, BH1578 lux ind inactive and BoNT-A LC inh2 inactive.
Screening C=CCOC(=O)c1sc(NC(=O)c2ccco2)nc1C returned BoNT F protease inactive, Bead autofluor 19408, Anthrax LF prot inactive, BH1578 lux ind inactive and BoNT-A LC inh2 inactive.
For CC(C)(O)C#Cc1ccc(C(=O)NCCC(=O)O)s1 the results were BoNT F protease inactive, Bead autofluor inactive, Anthrax LF prot inactive, BH1578 lux ind inactive and BoNT-A LC inh2 inactive.
O=C(O)C1(c2ccccc2)CCN(S(=O)(=O)c2cccc(Cl)c2)CC1 was read as BoNT F protease inactive, Bead autofluor inactive, Anthrax LF prot inactive, BH1578 lux ind inactive and BoNT-A LC inh2 inactive.
`CC(C)(Sc1cc(C(C)(C)C)c(O)c(C(C)(C)C)c1)Sc1cc(C(C)(C)C)c(O)c(C(C)(C)C)c1` gave BoNT F protease inactive, Bead autofluor inactive, Anthrax LF prot inactive, BH1578 lux ind inactive and BoNT-A LC inh2 inactive.
Screening CCc1c(C)nc(N)nc1N1N=C1SCC#N returned BoNT F protease inactive, Bead autofluor 22462, Anthrax LF prot inactive, BH1578 lux ind inactive and BoNT-A LC inh2 inactive.
For COc1cccc(-n2c(SC)nnc2-c2cnccn2)c1 the results were BoNT F protease inactive, Bead autofluor 20539, Anthrax LF prot inactive, BH1578 lux ind inactive and BoNT-A LC inh2 inactive.
Screening Cc1cc(C)cc(N(CCC(=O)Nc2nnc(C)s2)S(=O)(=O)c2ccc(Cl)cc2)c1 returned BoNT F protease inactive, Bead autofluor inactive, Anthrax LF prot inactive, BH1578 lux ind inactive and BoNT-A LC inh2 inactive.
`CCCCOC(=O)Nc1ccc(N2CCCCC2)cc1` gave BoNT F protease inactive, Bead autofluor inactive, Anthrax LF prot inactive, BH1578 lux ind inactive and BoNT-A LC inh2 inactive.
`COc1nc(N)c(S(=O)(=O)c2ccccc2)cc1C#N` gave BoNT F protease inactive, Bead autofluor 22871, Anthrax LF prot inactive, BH1578 lux ind inactive and BoNT-A LC inh2 inconclusive.
Screening CN=C1SC(CC(=O)Nc2cc(Cl)ccc2Cl)C(=O)N1C (stereo not drawn) returned BoNT F protease inactive, Bead autofluor 21833, Anthrax LF prot inactive, BH1578 lux ind inactive and BoNT-A LC inh2 inactive.
Screening O=C(CSc1nnc2n(C3CCCCC3)c(=O)c3ccccc3n12)OC1CCCCC1 returned BoNT F protease inactive, Bead autofluor 19972, Anthrax LF prot inactive, BH1578 lux ind inactive and BoNT-A LC inh2 inactive.
Cc1nc(NC(=O)c2oc3ccccc3c2C)sc1C(=O)N(C)C was read as BoNT F protease inactive, Bead autofluor 24342, Anthrax LF prot inactive, BH1578 lux ind inactive and BoNT-A LC inh2 inactive.
Screening CCCCC(=O)Nc1ccc(C(=O)Nc2cccnc2)cc1 returned BoNT F protease inactive, Bead autofluor 16977, Anthrax LF prot inactive, BH1578 lux ind inactive and BoNT-A LC inh2 inactive.
COc1cc(Br)cc2cc(C(=O)NCC3CCCO3)c(=O)oc12 (stereo not drawn) was read as BoNT F protease inactive, Bead autofluor 22610, Anthrax LF prot inactive, BH1578 lux ind inactive and BoNT-A LC inh2 inconclusive.
For Nc1nnnn1/N=C/c1ccccn1 the results were BoNT F protease inactive, Bead autofluor 21208, Anthrax LF prot inactive, BH1578 lux ind inactive and BoNT-A LC inh2 inactive.
`CCCCN1C(=O)C(=O)N(CC(=O)NC2CCCc3ccccc32)C1=O` (stereo not drawn) gave BoNT F protease inactive, Bead autofluor inactive, Anthrax LF prot inactive, BH1578 lux ind inactive and BoNT-A LC inh2 inactive.
Screening COc1cc(NC(=O)N[C@@H](CCSC)C(=O)O)cc(OC)c1 returned BoNT F protease inactive, Bead autofluor inactive, Anthrax LF prot inactive, BH1578 lux ind inactive and BoNT-A LC inh2 inactive.
For COc1cc(NC(=S)N2CCN(S(=O)(=O)c3ccccc3)CC2)cc(OC)c1 the results were BoNT F protease inactive, Bead autofluor inactive, Anthrax LF prot inactive, BH1578 lux ind inactive and BoNT-A LC inh2 inactive.
For COc1ccc2nc(C)cc(N3CCN(c4ccccc4)CC3)c2c1 the results were BoNT F protease inactive, Bead autofluor inactive, Anthrax LF prot inactive, BH1578 lux ind inactive and BoNT-A LC inh2 inactive.
For Cn1nnnc1SCC(=O)Nc1ccccc1Br the results were BoNT F protease inactive, Bead autofluor inactive, Anthrax LF prot inactive, BH1578 lux ind inactive and BoNT-A LC inh2 inactive.

Source: PubChem BioAssay (several laboratories)
